The results in this text go back to PubChem BioAssay (NCATS).

Inconclusive results are not listed. Values without a mark were called inactive. Calls of active or inactive are those of the source. Calls come from the whole dose curve; as a rule, active = well fitted inhibition curve with a large enough effect; inconclusive = small, poorly fitted or top-dose-only effect; inactive = no such curve, though single readings can be large or run the other way.
% is set by controls: 0 for no effect and ±100 for the full control effect.

The first assay relates to Zika virus NS2B-NS3 protease (unlinked complex). Nature of the assay: Primary screen GU Rhodamine qHTS for Zika virus inhibitors: Unlinked NS2B-NS3 protease assay (AID 1347159). Note: nearly all actives have a fitted effect of over 60% in size. The conditions noted are these: Recombinant ZIKV NS2B-NS3 protease, Rhodamine110 substrate fluorescence; series mostly up to 107 µM; activity change, negative = inhibition: at the top concentration. The essentials:
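Buffer 10 mM Tris-HCl pH 8.0, 0.01% Tween 20. Unlinked protease 25 nM; compound preincubation 15 min, RT, protected from light. Substrate Rhod110, 1.5 microM; ~15% conversion in 15 min.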
In general terms: In qHTS, concentration-response curves come from the screen itself.
As to `COc1cc2ncnc(N3CCC(Oc4cnc5ccccc5n4)C3)c2cc1OC` (stereo not given), the “activity change, negative = inhibition” value is -0.933%.

As to `Cn1cncc1C(N)(c1ccc(Cl)cc1)c1ccc2c(c1)c(-c1cccc(Cl)c1)cc(=O)n2C` (stereo not given), the “activity change, negative = inhibition” value was -3.66%. For the molecule `C=CC(=O)Nc1cc(Nc2ncc(Cl)c(-c3c[nH]c4ccccc34)n2)c(OC)cc1N(C)CCN(C)C`, the “activity change, negative = inhibition” value was 268%. The same measure, in the same setting: with `Cc1c(F)cc(C(=O)NC2CC2)cc1-c1c(F)cn2c(C(C)(C)C)nnc2c1F` the figure was 3.97%; with `C[C@@]1(O)[C@H](O)[C@@H](CO)O[C@H]1n1ccc(N)nc1=O`, -12.6%. In the case of `CC12CCC(OC3OC(CO)C(O)C(OC4OC(CO)C(O)C(O)C4O)C3O)CC1=CCC1C2CCC2(C)/C(=C3/COC(=O)C3)CCC12O` (stereo not given), the “activity change, negative = inhibition” value was 14% [at 32.5 µM]. Consider `CN1CCc2nc(C(=O)N[C@@H]3C[C@@H](C(=O)N(C)C)CC[C@@H]3NC(=O)C(=O)Nc3ccc(Cl)cn3)sc2C1`, for which the “activity change, negative = inhibition” value is -28.7%. Same read-out and setting: with `Cc1cc(C(=O)Nc2cccc(C(=O)Nc3cccc(C(F)(F)F)c3)c2)on1` the figure was -4.9%; with `COc1cc(NC(=O)Nc2cccc(CNC(=O)O[C@H]3CCOC3)c2)ccc1-c1cnco1`, 5.49%.

In the case of `COc1ccc(CCO[C@@H]2O[C@H](CO[C@@H]3OC[C@H](O)[C@H](O)[C@H]3O)[C@@H](O)[C@H](O)[C@H]2O)cc1`, the “activity change, negative = inhibition” value is 18.4% [at 57.1 µM].

The test system of another assay is Zika virus NS2B-NS3 protease (linked construct). The experiment in a line: Primary screen NINDS Rhodamine qHTS for Zika virus inhibitors (AID 1347160). Note: nearly all actives have a fitted effect of over 55% in size. Note: potency is the fitted concentration of half-maximal effect. The conditions noted are these: purified NS2B-NS3 protease, Rhodamine110 substrate fluorescence; series mostly up to 57.1 µM; activity change, negative = inhibition: at the top concentration. In a few lines: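 Aprotinin served as in-plate control. Conditions: 25 nM linked NS2B-NS3, pH 8.0 Tris buffer, titrated compounds, 15 min preincubation and 15 min reaction with 1.5 microM Rhod110 substrate at room temperature.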
As for `CC/C=C\[C@H](O)[C@H](O)C1=C(C)C(=O)[C@]2(O1)C(=O)N[C@@](OC)(C(=O)c1ccccc1)[C@@H]2O`, the “activity change, negative = inhibition” value is -17.8% [at 33.1 µM]. On to `O=C(O)c1ccc(OC2OC(CO)C(O)C(O)C2O)cc1` (stereo not given), for which the “activity change, negative = inhibition” value is 45.9%. In the case of `CC(=O)OC[C@]12[C@H](OC(C)=O)C(=O)[C@@H]3[C@@H](OC(C)=O)[C@@]14O[C@@]3(C)COC(=O)c1cccnc1[C@@H](C)[C@H](C)C(=O)O[C@@H]([C@H](O)[C@@H]2OC(C)=O)[C@]4(C)O`, the “activity change, negative = inhibition” value was -24.4% [at 15.1 µM]. Regarding `COc1ncc(Nc2ncc([C@@H](C)N3CCN(S(C)(=O)=O)CC3)cc2-c2nc(C)nc(N)n2)cc1F`, the molecule was classed as inactive. The same measure, in the same setting: with `c1cc(OCCCN2CCCCC2)ccc1CN1CCCCC1` the entry was “inactive”. In the case of `COCCOc1cnc2ccn([C@H](C)c3nnc4c(F)cc(-c5cnn(C)c5)cn34)c(=O)c2c1`, the “activity change, negative = inhibition” value was -5.08%. Still for that read-out and setting: with `Cn1c(=O)cc(N2CCCC(N)C2)n(Cc2cc(F)ccc2C#N)c1=O` (stereo not given) the figure was -1.14%. On to `CC(C)CN(C[C@@H](O)[C@H](Cc1ccccc1)NC(=O)O[C@@H]1CO[C@H]2OCC[C@H]21)S(=O)(=O)c1ccc(N)cc1`, for which the call was inactive. The same measure, in the same setting: with `C[C@@H]1C[C@@H]([C@@H](O)C(C)(C)O)O[C@H]2C[C@@]3(C)C(=C12)C[C@H](O)[C@H]1[C@@]2(C)CCC(=O)C(C)(C)C2CC[C@@]13C` (stereo not given in full) the entry was “inactive [at 33.1 µM]”. In the case of `CC1COC2(OC3CC4C5CC(O[C@@H]6O[C@H](C)[C@@H](O[C@@H]7O[C@@H](C)[C@H](O)[C@@H](O)[C@H]7O)[C@H](O)[C@H]6O)C6CC(O)CCC6(C)C5CCC4(C)C3C2C)C(O)C1` (stereo not given in full), the “activity change, negative = inhibition” value was -7.25% [at 15.1 µM]. `O=C(O)C(O[C@@H]1O[C@H](CO[C@@H]2O[C@H](CO)[C@@H](O)[C@H](O)[C@H]2O)[C@@H](O)[C@H](O)[C@H]1O)c1ccccc1` (stereo not given in full): the “activity change, negative = inhibition” value is 15.8% [at 33.1 µM]. `COC(=O)c1ccnc(-c2cc(C(=O)NCCc3ccccc3)ccn2)c1`: the “activity change, negative = inhibition” value was 11.5%.

Regarding `CC(C)(C)NC(=O)[C@@H](c1cccnc1)N(C(=O)c1ccco1)c1ccc(C(C)(C)C)cc1`, the “activity change, negative = inhibition” value was -3.28%. On the same count and under the same terms, with `C=C1CC23CC1CCC2C12OC(=O)C(C)(CCC1O)C2C3C(=O)O` (stereo not given) the figure was -16.5% [at 33.1 µM]; with `COC(=O)C1=CO[C@@H](O)C2C(CO)=CCC12` (stereo not given in full), 17.7%. For the molecule `CC1(C)CC(=O)C2=C(C1)NC(=S)NC2c1cccc(O)c1` (stereo not given), the outcome was inactive. With `COCC1OC(OC(C)(C)C2CCC3(C)C=C(C4CCC5C4(C)CC(O)C4OC(C(C)(C)OC6OC(CO)C(O)C(O)C6NC(C)=O)CCC45C)CCC3O2)C(NC(C)=O)C(O)C1O` (stereo not given), the “activity change, negative = inhibition” value was -2.64% [at 15.1 µM]. The same measure, in the same setting: with `C=C1C[C@@]23CCC4[C@@](C)(CCC[C@@]4(C)C(=O)OC)C2CC[C@@H]1C3` (stereo not given in full) the figure was 4.66% [at 33.1 µM]; with `CC1CC(=O)C2=C(CCC3(O)C(O)c4c(O)cccc4C(=O)C23O)C1` (stereo not given), -0.402% [at 33.1 µM]. `O=C(O)c1cc(I)ccc1NC(=O)[C@H](Cc1ccccc1)NCc1ccccc1`: the Potency was 15.8 µM (active). As to `C[C@H]1CC[C@@H]2N(C1)C[C@@H]1[C@H]([C@@H](O)[C@H](O)[C@]3(O)[C@H]1C[C@@]14OC5(O)[C@@H](C[C@@H](O)[C@@H]31)[C@]4(C)CC[C@@H]5O)[C@]2(C)O`, the “activity change, negative = inhibition” value is -12.6% [at 33.1 µM]. Regarding `COc1cc(N2CCC(N3CCN(C)CC3)CC2)ccc1Nc1ncc(Cl)c(-c2c[nH]c3ccccc23)n1`, the “activity change, negative = inhibition” value is 194%. On the same count and under the same terms, with `CC1=C(C)C(=O)OC(C(C)C2CCC3C4CC=C5CC(OC6OC(COC7OC(CO)C(O)C(O)C7O)C(O)C(O)C6O)CC(O)C5(C)C4CCC23C)C1` (stereo not given) the figure was 21% [at 15.1 µM]. Regarding `C/C=C1\[C@H](O[C@@H]2O[C@H](CO)[C@@H](O)[C@H](O)[C@H]2O)OC=C(C(=O)OC)[C@H]1CC(=O)O`, the “outcome” value is “inactive [at 33.1 µM]”. With `O=C(/C=C/c1ccccc1)OC[C@]12O[C@H]1[C@@H](O)[C@@H]1C=CO[C@@H](O[C@@H]3O[C@H](CO)[C@@H](O)[C@H](O)[C@H]3O)[C@@H]12`, the “activity change, negative = inhibition” value was 20.6% [at 33.1 µM].

Consider `NC(=O)Nc1cc(-c2cccc(F)c2)sc1C(=O)NC1CCCNC1` (stereo not given), for which the “activity change, negative = inhibition” value is 68.1%. On the same count and under the same terms, with `C=C1CC[C@H]2[C@@](C)(CCC(O)[C@@]2(C)CO)[C@@H]1CCC1=CCOC1=O` (stereo not given in full) the figure was 10.6% [at 33.1 µM]. For the molecule `CCCN1CCC(c2cccc(S(C)(=O)=O)c2)CC1`, the molecule was classed as inactive. As for `C=C1C(=O)O[C@@H]2C[C@H](C)[C@@]3(O)C=C(C(C)=O)[C@]4(CC3C[C@H]12)C(=O)O[C@H]1C[C@@H](C)C(CCC(C)=O)=CC[C@H]14` (stereo not given in full), the “activity change, negative = inhibition” value is 3.25% [at 33.1 µM]. On the same count and under the same terms, with `CC1(C)CC[C@]2(C(=O)O)CC[C@]3(C)C(=CCC4[C@@]5(C)CC[C@H](O[C@@H]6O[C@H](CO)[C@@H](O)[C@H](O)[C@H]6O[C@@H]6O[C@H](CO)[C@@H](O)[C@H](O)[C@H]6O)[C@@](C)(CO)C5CC[C@]43C)[C@@H]2C1` (stereo not given in full) the figure was 4.65% [at 15.1 µM]. In the case of `COc1cc2ncnc(N3CCC(Oc4cnc5ccccc5n4)C3)c2cc1OC` (stereo not given), the molecule was classed as inactive.

Regarding `Cn1cncc1C(N)(c1ccc(Cl)cc1)c1ccc2c(c1)c(-c1cccc(Cl)c1)cc(=O)n2C` (stereo not given), the result was inactive. For the molecule `C=CC(=O)Nc1cc(Nc2ncc(Cl)c(-c3c[nH]c4ccccc34)n2)c(OC)cc1N(C)CCN(C)C`, the “activity change, negative = inhibition” value was 254%.

As for `Cc1c(F)cc(C(=O)NC2CC2)cc1-c1c(F)cn2c(C(C)(C)C)nnc2c1F`, the “activity change, negative = inhibition” value is -7.76%. Same read-out and setting: with `C[C@@]1(O)[C@H](O)[C@@H](CO)O[C@H]1n1ccc(N)nc1=O` the figure was 49.5%; with `CC12CCC(OC3OC(CO)C(O)C(OC4OC(CO)C(O)C(O)C4O)C3O)CC1=CCC1C2CCC2(C)/C(=C3/COC(=O)C3)CCC12O` (stereo not given), 18.4% [at 15.1 µM]. For `CN1CCc2nc(C(=O)N[C@@H]3C[C@@H](C(=O)N(C)C)CC[C@@H]3NC(=O)C(=O)Nc3ccc(Cl)cn3)sc2C1`, the result was inactive. Consider `Cc1cc(C(=O)Nc2cccc(C(=O)Nc3cccc(C(F)(F)F)c3)c2)on1`, for which the outcome was inactive. For the molecule `COc1cc(NC(=O)Nc2cccc(CNC(=O)O[C@H]3CCOC3)c2)ccc1-c1cnco1`, the “activity change, negative = inhibition” value was -0.451%. Still for that read-out and setting: with `COc1ccc(CCO[C@@H]2O[C@H](CO[C@@H]3OC[C@H](O)[C@H](O)[C@H]3O)[C@@H](O)[C@H](O)[C@H]2O)cc1` the figure was -4.7% [at 33.1 µM].
